Our source for the outcome and Potency values is PubChem BioAssay (Tox21).

Structures are written as SMILES. Values without a mark were called inactive. Records with an inconclusive call do not appear. Calls of active or inactive are those of the source. Unless noted, the call rests on the fitted dose curve; in most records, active means well fitted curve in the direction sought with a large enough effect in the repeat runs; inconclusive means weak or mixed curves; inactive means no such curve, though single readings can be large; an effect the other way counts as inactive or inconclusive.

Test [1] can be described thus: qHTS assay to identify small molecule agonists of the constitutive androstane receptor (CAR) signaling pathway - cell viability counter screen (AID 1224836). Further: series mostly up to about 92 µM; nearly all actives have a fitted effect of over 45% in size. In a few lines: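 Counter screen multiplexed with the CAR reporter readout: HepG2 cells co-transfected with hCAR and the CYP2B6-2.2kb construct receive a 15-concentration compound series and 0.75 uM PK11195 (final), then CellTiter-Fluor fluorescence is read after 23 h.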
In general terms: Quantitative high-throughput screening tests each substance at several concentrations.

Test [2] in a line: qHTS assay to identify small molecule antagonists of the constitutive androstane receptor (CAR) signaling pathway - cell viability counter screen (AID 1224837). Further: series mostly up to about 92 µM; nearly all actives have a fitted effect of over 45% in size. In a few lines:
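HepG2 cells stably expressing hCAR and a CYP2B6-2.2kb reporter were plated and pre-incubated 4 hr at 37 C/5% CO2, then given compounds at 15 concentrations plus 50 nM CITCO (final). After 23 hr, viability was read by CellTiter-Fluor fluorescence.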

Test [3] deals with Nuclear receptor subfamily 1 group I member 3 (Homo sapiens) (UniProt Q14994). Put plainly: qHTS assay to identify small molecule antagonists of the constitutive androstane receptor (CAR) signaling pathway (AID 1224838). Further: nearly all actives have a fitted effect of over 40% in size. In a few lines: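 HepG2 cells stably co-transfected with hCAR and a CYP2B6-2.2kb luciferase reporter were seeded 4 h before compound addition at 15 concentrations. Cells were stimulated with 50 nM CITCO (final) for 24 h at 37 C; luciferase luminescence was then read.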
Sequence of Nuclear receptor subfamily 1 group I member 3 (Homo sapiens) (Q14994 whole entry, looked up): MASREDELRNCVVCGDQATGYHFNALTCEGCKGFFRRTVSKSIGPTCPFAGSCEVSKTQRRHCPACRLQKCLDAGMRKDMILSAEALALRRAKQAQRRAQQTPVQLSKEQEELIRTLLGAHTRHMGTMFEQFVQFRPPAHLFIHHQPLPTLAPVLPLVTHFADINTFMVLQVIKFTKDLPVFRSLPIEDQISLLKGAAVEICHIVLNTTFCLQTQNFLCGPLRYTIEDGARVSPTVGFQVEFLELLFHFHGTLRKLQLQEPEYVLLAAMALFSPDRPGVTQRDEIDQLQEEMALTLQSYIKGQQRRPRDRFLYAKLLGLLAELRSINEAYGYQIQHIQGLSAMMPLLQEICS

For test [4] the target is unchanged. The experiment in a line: qHTS assay to identify small molecule agonists of the constitutive androstane receptor (CAR) signaling pathway (AID 1224839). Further: series mostly up to about 92 µM; nearly all actives have a fitted effect of over 15% in size. In a few lines: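 A 15-concentration quantitative screen uses HepG2 cells co-transfected stably with human CAR and CYP2B6-2.2kb reporter. Treatment lasts 24 h with 0.75 uM PK11195 final present; ONE-Glo luminescence is the signal.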

Test [5] is described as follows: qHTS assay to identify small molecule antagonists of the estrogen related receptor signaling pathway with the pleiotropic PPARgamma coactivator (PGC) from Tox21 10K library - cell viability counter screen (AID 1224840; active means well fitted cell-killing curve with a large enough effect in the repeat runs, not every such curve was filed as active; further: nearly all actives have a fitted effect of over 40% in size). In a few lines: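 PGC/ERR cells were seeded at 2,000 cells/well and left 6 hours at 37 C/5% CO2 before pin-tool addition of compounds in DMSO. After 17.5 hours at 37 C, CellTiter-Fluor was added and fluorescence read 30 minutes later.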

Test [6] can be described thus: qHTS assay to identify small molecule agonists of the hypoxia (HIF-1) signaling pathway - cell viability counter screen (AID 1224844; calls by dose curve; further: nearly all actives have a fitted effect of over 50% in size). In a few lines: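 HRE-bla ME-180 cells in medium with 0.5% dialyzed FBS were preincubated 5 hrs at 37C, exposed to compounds for 17 hrs, then viability was read as CellTiter-Glo luminescence after 30 min at room temperature, in the reporter wells.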

Test [7] can be described thus: qHTS assay to identify small molecule agonists of H2AX (AID 1224845; active means well fitted activation curve with a large enough effect in the signal ratio in the repeat runs, not every such curve was filed as active; the % refers to the signal ratio). In a few lines:
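Phospho-H2AX Ser139 measured by HTRF (ex 320 nm; em 665 and 620 nm) after 24 hr antibody incubation. Compounds, 15 concentrations, 0.76% DMSO, were applied to CHO-K1 cells for 3hr at 37C before lysis.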

The nature of test [8]: qHTS assay to identify small molecule agonists of the hypoxia (HIF-1) signaling pathway (AID 1224846; active means well fitted activation curve with a large enough effect in the signal ratio in the repeat runs, not every such curve was filed as active; the % refers to the signal ratio). In a few lines: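 HRE-bla ME-180 cells (beta-lactamase reporter under hypoxia response element) were plated at 2,000 cells/well in medium with 0.5% dialyzed FBS, rested 5 hrs, then given compounds in DMSO for 17 hrs at 37C, 5% CO2. Reporter induction was read with CCF4-AM FRET substrate.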

A short description of test [9]: qHTS assay to identify small molecule agonists of H2AX - cell viability counter screen (AID 1224847; calls by dose curve; further: top concentration of the series differs between compounds; nearly all actives have a fitted effect of over 30% in size). In a few lines:
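We seed wild-type CHO-K1 cells overnight, treat them for 3 hr at 37C with compounds in 15-concentration series, and quantify remaining viability by CellTiter-Glo luminescence.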

A short description of test [10]: qHTS RealTime-Glo MT Cell Viability Assay in HepG2 cells - 24 hour (AID 1224867). Further: nearly all actives have a fitted effect of over 50% in size. In a few lines: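 qHTS, HepG2, 600 cells/well, RealTime-Glo (NanoLuc + prosubstrate) added with cells; 5 h preincubation; DMSO compound addition; 37 C; luminescence at 0/8/16/24/32/40 h.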
Test [11] in a line: qHTS RealTime-Glo MT Cell Viability Assay in HEK293 cells - 32 hour (AID 1224868). Further: top concentration of the series differs between compounds; nearly all actives have a fitted effect of over 50% in size. In a few lines:
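Assay medium contained NanoLuc luciferase plus cell-permeant prosubstrate, added with HEK293 cells at 600 cells/well. After 5 h at 37 C/5% CO2 compounds were added; plates stayed at 37 C for 40 h with serial luminescence reads.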

Test [12] is described as follows: A CellTox Green Cytotoxicity Assay to monitor cytotoxicity in HEK293 cells - 0 hour (AID 1224869). Further: nearly all actives have a fitted effect of over 50% in size. In a few lines: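 HEK293 cells premixed with CellTox Green dye were seeded at 600 cells/well and left 5 h at 37 C/5% CO2 before pin transfer of 23 nL compound in DMSO. Fluorescence from dye bound to dead-cell DNA was read during 40 h treatment.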
A short description of test [13]: qHTS RealTime-Glo MT Cell Viability Assay in HepG2 cells - 40 hour (AID 1224870). Further: nearly all actives have a fitted effect of over 50% in size. In a few lines: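 Real-time viability: cells seeded at 600 per well together with NanoLuc and cell-permeant prosubstrate, compounds added after 5 h incubation. Luminescence tracked at 0, 8, 16, 24, 32 and 40 h of exposure.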
In test [14] the target is Luciferin 4-monooxygenase (Photinus pyralis) (UniProt P08659). The experiment in a line: qHTS assay to identify small molecule inhibitors of firefly luciferase (AID 1224835). Further: nearly all actives have a fitted effect of over 25% in size. Further: potency means the concentration at half of the fitted maximal effect. In a few lines:
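Inhibition of purified Photinus luciferase is measured by luminescence. Substrate levels (D-luciferin, ATP) sit at their KM values. Each compound is tested in a concentration series.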

Test [15] can be described thus: qHTS assay to identify small molecule antagonists of the estrogen related receptor signaling pathway with the pleiotropic PPARgamma coactivator (PGC) from Tox21 10K library (AID 1224841; call rule not given here). In a few lines: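 PGC/ERR reporter cells were seeded at 2,000 cells/well and held 6 hours at 37 C/5% CO2 before pin-tool addition of compounds in DMSO. After 18 hours at 37 C, One-Glo was added and luminescence read after 30 minutes at room temperature.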

A short description of test [16]: qHTS assay to identify small molecule agonists of the estrogen related receptor signaling pathway with the pleiotropic PPARgamma coactivator (PGC) from Tox21 10K library (AID 1224842). Further: nearly all actives have a fitted effect of over 15% in size. In a few lines:
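Luminescence from One-Glo (30 min, room temperature) measured after PGC/ERR cells had 18 h at 37 C with pinned compound (23 nL in DMSO). Cells had been seeded at 2,000 per well and pre-incubated 6 h.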

Test [17] in a line: qHTS assay to identify small molecule antagonists of the estrogen related receptor (ERR) signaling pathway from Tox21 library (AID 1224848). Further: nearly all actives have a fitted effect of over 50% in size. In a few lines: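 Antagonist-mode screen of the Tox21 10K library in an NTP-provided ERR reporter cell line; 18 h compound exposure at 37 C, luminescence measured with ONE-Glo.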
The nature of test [18]: qHTS assay to identify small molecule agonists of the estrogen related receptor (ERR) signaling pathway from Tox21 library (AID 1224849; calls by dose curve; further: nearly all actives have a fitted effect of over 15% in size). In a few lines:
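ERR reporter cell line (NTP) seeded, rested 6 h at 37 C/5% CO2, then pinned with Tox21 compounds in DMSO. After 18 h at 37 C, ONE-Glo luciferase luminescence was read following 30 min at room temperature.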

Test [19] addresses Thyrotropin receptor (Homo sapiens) (UniProt P16473). Put plainly: qHTS assay to identify small molecule agonists of the thyroid stimulating hormone receptor (TSHR) signaling pathway (AID 1224843; calls by dose curve; further: nearly all actives have a fitted effect of over 45% in size). In a few lines: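 Screening of the Tox21 10K collection used HEK293 cells engineered with TSHR at 800 cells per well. After a 30-min room-temperature compound exposure, HTRF cAMP reagents were added and fluorescence recorded 1 h later.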

Sequence of Thyrotropin receptor (Homo sapiens) (P16473 whole entry, looked up): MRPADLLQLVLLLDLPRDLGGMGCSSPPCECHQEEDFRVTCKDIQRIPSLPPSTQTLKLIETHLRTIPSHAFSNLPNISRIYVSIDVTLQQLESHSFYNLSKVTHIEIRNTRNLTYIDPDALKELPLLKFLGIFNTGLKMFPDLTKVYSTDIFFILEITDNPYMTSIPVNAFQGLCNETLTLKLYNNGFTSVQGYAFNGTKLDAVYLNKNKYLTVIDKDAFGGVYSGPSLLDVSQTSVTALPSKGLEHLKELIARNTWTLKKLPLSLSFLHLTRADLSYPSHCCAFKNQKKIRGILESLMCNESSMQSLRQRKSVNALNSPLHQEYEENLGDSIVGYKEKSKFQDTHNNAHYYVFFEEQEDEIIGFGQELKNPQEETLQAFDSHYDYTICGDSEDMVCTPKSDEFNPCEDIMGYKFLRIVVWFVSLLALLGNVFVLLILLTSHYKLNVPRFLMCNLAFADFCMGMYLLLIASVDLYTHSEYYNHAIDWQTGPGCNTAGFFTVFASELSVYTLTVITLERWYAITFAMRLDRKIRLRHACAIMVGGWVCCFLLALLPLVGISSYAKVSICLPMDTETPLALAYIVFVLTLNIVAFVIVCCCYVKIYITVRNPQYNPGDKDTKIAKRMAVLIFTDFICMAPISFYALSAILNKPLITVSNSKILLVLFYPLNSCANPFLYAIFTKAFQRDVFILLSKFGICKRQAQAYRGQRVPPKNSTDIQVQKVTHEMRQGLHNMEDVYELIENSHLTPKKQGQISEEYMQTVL
Sequence of Luciferin 4-monooxygenase (Photinus pyralis) (P08659 whole entry, looked up): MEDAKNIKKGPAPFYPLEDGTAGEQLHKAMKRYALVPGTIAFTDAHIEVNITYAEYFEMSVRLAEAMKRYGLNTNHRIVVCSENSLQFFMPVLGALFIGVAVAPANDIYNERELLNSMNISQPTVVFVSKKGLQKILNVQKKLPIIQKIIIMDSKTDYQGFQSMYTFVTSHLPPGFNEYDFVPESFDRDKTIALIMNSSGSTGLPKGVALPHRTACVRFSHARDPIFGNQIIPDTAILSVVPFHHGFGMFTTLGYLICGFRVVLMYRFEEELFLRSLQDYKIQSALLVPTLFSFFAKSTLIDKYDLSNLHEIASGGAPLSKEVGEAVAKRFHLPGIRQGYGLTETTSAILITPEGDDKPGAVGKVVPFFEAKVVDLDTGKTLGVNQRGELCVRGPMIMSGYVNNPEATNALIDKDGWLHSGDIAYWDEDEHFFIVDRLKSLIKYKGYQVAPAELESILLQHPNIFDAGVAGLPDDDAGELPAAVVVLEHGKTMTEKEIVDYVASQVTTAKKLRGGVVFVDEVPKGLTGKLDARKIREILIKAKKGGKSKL

On to `Nc1ccccn1`, for which the molecule was classed as inactive in [1], in [2], in test [5], in test [8], in [9] and in test [10]. In addition, the molecule was classed as inactive in [12]. Moreover, the Potency entry in test [3], in [4], in test [6], in [7], in [11] and in [13] was “inactive” throughout.

For the molecule `CCCCCCC#CC(=O)OC`, the Potency entry in [14], in test [3], in test [4], in [15], in [16] and in test [6] was “inactive” in each case. Further, the Potency result in test [17], in test [11] and in [13] was “inactive” throughout. The molecule was classed as inactive in test [1], in test [5], in test [8], in test [9], in test [18] and in [10]. Also, the molecule was called inactive in test [12].

Regarding `C[N+]1(C)[C@@H]2CC(OC(=O)[C@H](CO)c3ccccc3)C[C@H]1[C@@H]1O[C@@H]12` (stereo partly specified), the Potency entry in test [14], in [19], in test [6] and in test [7] was “inactive” in each case. In addition, the molecule was called inactive in [1], in test [2], in test [9] and in test [12].

As to `CCCCCCCCCC[N+](C)(C)[O-]`, the Potency entry in test [14], in [15], in [16], in test [6], in test [17] and in [11] was “inactive” throughout. For the same molecule, the Potency entry in test [13] was “inactive”. Further, the molecule was classed as inactive in test [1], in test [2], in test [5], in [8], in test [9] and in test [18]. Also, the molecule was classed as inactive in [10] and in [12].

For `CNC(=O)Nc1ccc(Cl)c(Cl)c1`, in [14], the Potency is 56.4 µM (active). Further, the molecule was called inactive in [1], in [2], in test [5], in test [8], in test [9] and in [10]. The outcome in [12] was inactive. Also, the Potency entry in test [3], in [19], in test [6], in test [7], in test [11] and in test [13] was “inactive” in each case.

Turning to `CC1CCC(CO)CC1` (stereo unspecified), the Potency result in test [14], in test [3], in test [4], in test [19], in [6] and in test [7] was “inactive” each time. In addition, the Potency entry in test [11] and in test [13] was “inactive” throughout. The call in test [1], in [2], in [5], in test [8], in [9] and in test [10] was inactive. The call in [12] was inactive.

For `CCOC(=O)C(=O)CCCCCCl`, the Potency result in test [14], in [3], in test [4], in test [19], in [6] and in [7] was “inactive” throughout. The Potency result in [11] and in test [13] was “inactive” in each case. For the same molecule, the call in test [1], in test [2], in test [5], in [8], in test [9] and in test [10] was inactive. Besides, the result in test [12] was inactive.

Take `C=CC(=O)OCCCl`: the Potency entry in [14], in [6], in test [7], in test [11] and in [13] was “inactive” in each case. Moreover, the molecule was classed as inactive in test [1], in test [2], in test [5], in test [8], in test [9] and in [10]. In addition, the result in test [12] was inactive.

Turning to `CCOC(=O)COc1cc(-n2ncc(C(F)(F)F)c(C)c2=O)c(F)cc1Cl`, the molecule was classed as inactive in test [1], in test [2], in [5], in test [8], in test [9] and in test [10]. Further, the molecule was classed as inactive in test [12]. For the same molecule, the Potency entry in [3], in test [4], in test [6], in [7], in [11] and in test [13] was “inactive” in each case.
